For assay [1], the target named is Retinoic acid receptor RXR-alpha (Homo sapiens) (UniProt P19793). The assay can be described thus: qHTS assay to identify small molecule agonists of the RXR signaling pathway (AID 1159527; calls by dose curve; also: nearly all actives have a fitted effect of over 35% in size). In outline: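 Agonist mode; 9-cis retinoic acid positive control. HEK 293T UAS-bla reporter cells, 2% charcoal-stripped FBS, 16 hr compound exposure at 37 C/5% CO2. LiveBLAzer B/G FRET substrate 2 hr RT; ex 405, em 460/530 nm.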
Background: qHTS replaces the single test concentration by a dilution series.

Assay [2] in a line: qHTS assay to identify small molecule agonists of the RXR signaling pathway - cell viability counter screen (AID 1159529). Also: series mostly up to about 77 µM; nearly all actives have a fitted effect of over 50% in size. In outline: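 Luminescence from CellTiter-Glo (30 min, RT) measured viability in the same wells as the beta-lactamase reporter readout. Cells: GeneBLAzer RXR-alpha HEK 293T, 2% charcoal-stripped FBS. Compound exposure 16 hr, 37 C.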
The nature of assay [3]: qHTS assay to identify small molecule antagonists of the retinoid acid receptor (RAR) signaling pathway - cell viability counter screen (AID 1159551). Also: nearly all actives have a fitted effect of over 35% in size. A digest of the protocol: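 C3RL4 RARE-luciferase line; cpds + retinol 1 uM final, 6 h, 37 C/5% CO2; CellTiter-Glo ATP luminescence, 30 min RT.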
Assay [4] can be described thus: qHTS assay to identify small molecule antagonists of the estrogen related receptor (ERR) signaling pathway from Tox21 library - cell viability counter screen (AID 1224834). Also: nearly all actives have a fitted effect of over 30% in size. A digest of the protocol:
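Multiplexed viability counter screen in ERR cells: 17.5 h compound exposure at 37 C, CellTiter-Fluor added, 30 min at 37 C/5% CO2, fluorescence read.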

Assay [5] addresses Luciferin 4-monooxygenase (Photinus pyralis) (UniProt P08659). As to the kind of experiment: qHTS assay to identify small molecule inhibitors of firefly luciferase (AID 1224835). Also: nearly all actives have a fitted effect of over 25% in size. Also: potency is read from the fitted curve at half-maximal effect. In outline:
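Quantitative HTS format; KM concentrations of both substrates. Purified P. pyralis FLuc activity quantified from luminescence images.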

A short description of assay [6]: qHTS assay to identify small molecule agonists of the constitutive androstane receptor (CAR) signaling pathway - cell viability counter screen (AID 1224836). Also: series mostly up to about 92 µM; nearly all actives have a fitted effect of over 45% in size. In outline: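 Viability read-out: CellTiter-Fluor fluorescence after 23 h compound exposure at 37 C/5% CO2 in double-stable HepG2-CYP2B6-hCAR cells, with PK11195 present at 0.75 uM final; compounds tested in 15-point titration.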

Assay [7] in a line: qHTS assay to identify small molecule antagonists of the constitutive androstane receptor (CAR) signaling pathway - cell viability counter screen (AID 1224837). Also: series mostly up to about 92 µM; nearly all actives have a fitted effect of over 45% in size. In outline:
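Read-out: CellTiter-Fluor fluorescence after 23 hr at 37 C/5% CO2. Cells: HepG2 double-stable for hCAR and CYP2B6-2.2kb. Compounds tested at 15 concentrations in the presence of CITCO, final concentration 50 nM.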

A short description of assay [8]: qHTS assay to identify small molecule antagonists of the estrogen related receptor signaling pathway with the pleiotropic PPARgamma coactivator (PGC) from Tox21 10K library - cell viability counter screen (AID 1224840; active = well fitted cell-killing curve with a large enough effect in the repeat runs, not every such curve was filed as active; also: nearly all actives have a fitted effect of over 40% in size). In outline:
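Fluorescence read-out of CellTiter-Fluor viability reagent, added after cells had been exposed to compound in DMSO for 17.5 h at 37 C; 30 min development at 37 C/5% CO2. Cells: PGC/ERR line, 2,000/well.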

For assay [9], the target named is Nuclear receptor subfamily 1 group I member 3 (Homo sapiens) (UniProt Q14994). The assay can be described thus: qHTS assay to identify small molecule antagonists of the constitutive androstane receptor (CAR) signaling pathway (AID 1224838).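 Also: HepG2 cells stably expressing hCAR with CYP2B6 luciferase reporter stimulated by CITCO; nearly all actives have a fitted effect of over 40% in size.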 In outline: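 Read-out: ONE-Glo luciferase luminescence after 30 min at room temperature. HepG2-CYP2B6-hCAR double-stable cells, compounds in 15-point titration plus 50 nM CITCO final, 24 h at 37 C/5% CO2.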

Assay [10] shares this target. As to the kind of experiment: qHTS assay to identify small molecule agonists of the constitutive androstane receptor (CAR) signaling pathway (AID 1224839).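 Also: HepG2 cells stably carrying human CAR and a CYP2B6 luciferase reporter; series mostly up to about 92 µM; nearly all actives have a fitted effect of over 15% in size.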 A digest of the protocol:
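Luminescence read-out (ONE-Glo, 30 min, room temperature) from double-stable HepG2-CYP2B6-hCAR cells exposed 24 h to 15-point compound series in presence of 0.75 uM PK11195 final.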

The nature of assay [11]: qHTS assay to identify small molecule antagonists of the estrogen related receptor signaling pathway with the pleiotropic PPARgamma coactivator (PGC) from Tox21 10K library (AID 1224841; call rule not given here; also: series mostly up to about 92 µM; actives are mostly falling curves and most rising ones were filed inactive; nearly all actives have a fitted effect of over 50% in size). In outline: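 Luminescence read-out (One-Glo luciferase reagent, 30 min at room temperature) from PGC/ERR cells exposed to DMSO-dissolved test compounds for 18 h at 37 C; cells, 2,000 per well, had been preincubated 6 h before compound transfer.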

A short description of assay [12]: qHTS assay to identify small molecule agonists of the estrogen related receptor signaling pathway with the pleiotropic PPARgamma coactivator (PGC) from Tox21 10K library (AID 1224842). Also: nearly all actives have a fitted effect of over 15% in size. In outline:
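PGC/ERR reporter cells (NTP line) were seeded 2,000 per well, rested 6 h at 37 C/5% CO2, then pin-dosed with compounds in DMSO for 18 h at 37 C; luciferase read by One-Glo luminescence after 30 min at room temperature.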

Records with an inconclusive call do not appear. A number with no mark means an inactive call. The source made the active and inactive calls. Unless noted, calls follow the shape of the dose curve; as a rule, active = well fitted curve in the direction sought with a large enough effect in the repeat runs; inconclusive = weak or mixed curves; inactive = no such curve, though single readings can be large; an effect the other way counts as inactive or inconclusive.

Nuclear receptor subfamily 1 group I member 3 (Homo sapiens), sequence (Q14994 whole entry, looked up): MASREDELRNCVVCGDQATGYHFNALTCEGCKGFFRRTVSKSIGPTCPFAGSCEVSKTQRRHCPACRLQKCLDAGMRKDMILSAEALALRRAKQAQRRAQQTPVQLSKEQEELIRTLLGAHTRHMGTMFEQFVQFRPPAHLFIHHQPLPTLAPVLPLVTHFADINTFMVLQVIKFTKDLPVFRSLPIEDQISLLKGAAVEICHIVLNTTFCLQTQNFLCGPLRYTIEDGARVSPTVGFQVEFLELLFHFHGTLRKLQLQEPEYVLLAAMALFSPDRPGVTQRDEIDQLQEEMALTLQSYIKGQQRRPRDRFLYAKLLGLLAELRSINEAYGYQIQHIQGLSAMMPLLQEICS
Retinoic acid receptor RXR-alpha (Homo sapiens), sequence (P19793 whole entry, looked up): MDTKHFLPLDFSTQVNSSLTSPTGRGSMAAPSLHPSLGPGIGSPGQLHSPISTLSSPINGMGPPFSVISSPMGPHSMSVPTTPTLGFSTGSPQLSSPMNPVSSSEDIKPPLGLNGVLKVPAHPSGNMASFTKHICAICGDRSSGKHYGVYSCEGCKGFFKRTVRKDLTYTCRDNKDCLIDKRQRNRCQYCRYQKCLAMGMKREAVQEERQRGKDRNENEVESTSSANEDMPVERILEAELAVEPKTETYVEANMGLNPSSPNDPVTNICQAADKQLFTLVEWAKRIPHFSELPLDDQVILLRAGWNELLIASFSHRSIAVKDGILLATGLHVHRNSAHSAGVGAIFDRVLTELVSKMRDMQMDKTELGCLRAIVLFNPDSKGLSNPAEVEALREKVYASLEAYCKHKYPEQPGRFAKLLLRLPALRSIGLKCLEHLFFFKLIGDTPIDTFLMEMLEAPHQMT
Luciferin 4-monooxygenase (Photinus pyralis), sequence (P08659 whole entry, looked up): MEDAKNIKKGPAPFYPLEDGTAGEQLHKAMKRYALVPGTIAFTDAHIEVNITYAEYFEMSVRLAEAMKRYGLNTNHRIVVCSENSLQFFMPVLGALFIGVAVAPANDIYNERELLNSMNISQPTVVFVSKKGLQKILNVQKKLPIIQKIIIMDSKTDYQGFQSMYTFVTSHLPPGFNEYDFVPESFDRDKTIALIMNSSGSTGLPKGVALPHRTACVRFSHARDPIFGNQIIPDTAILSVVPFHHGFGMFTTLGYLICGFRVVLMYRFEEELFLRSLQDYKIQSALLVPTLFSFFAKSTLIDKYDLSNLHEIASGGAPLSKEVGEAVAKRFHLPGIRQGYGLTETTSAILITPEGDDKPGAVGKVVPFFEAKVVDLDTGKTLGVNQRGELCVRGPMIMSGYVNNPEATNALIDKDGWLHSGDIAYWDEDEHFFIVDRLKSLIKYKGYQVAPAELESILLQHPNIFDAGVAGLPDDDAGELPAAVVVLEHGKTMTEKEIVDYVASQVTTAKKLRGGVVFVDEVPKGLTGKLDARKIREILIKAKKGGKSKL

As to `OCCN1C[C@H](O)[C@@H](O)[C@H](O)[C@H]1CO`, the Potency result in assay [1], in assay [2], in [4] and in [5] was “inactive” each time. Moreover, the outcome in [3], in assay [6], in [7] and in [8] was inactive.

In the case of `CN(C)CCn1nnnc1SCC1=C(C(=O)O)N2C(=O)[C@@H](NC(=O)Cc3csc(N)n3)[C@H]2SC1`, the Potency result in assay [1], in [2], in [4], in assay [5], in assay [9] and in assay [10] was “inactive” in each case. The call in assay [3], in assay [6], in [7] and in [8] was inactive.

In the case of `CN1[C@@H]2CC[C@H]1CC(NC(=O)n1c(=O)[nH]c3ccccc31)C2` (stereo not given in full), the Potency entry in assay [1], in assay [2], in assay [4], in assay [5], in assay [11] and in assay [12] was “inactive” each time. Further, the call in assay [3], in assay [6], in assay [7] and in [8] was inactive.

As to `CCCCc1ccc(N)cc1`, the Potency entry in assay [1], in assay [2], in assay [4], in assay [5], in assay [9] and in assay [10] was “inactive” in each case. In addition, the compound was classed as inactive in assay [3], in [6], in [7] and in assay [8].

As for `Nc1cc(N)cc(C(=O)O)c1`, the Potency result in assay [1], in assay [2], in assay [4] and in assay [5] was “inactive” throughout. For the same compound, the outcome in assay [3], in assay [6], in [7] and in [8] was inactive.

Consider `c1ccc(CCCc2ccccn2)cc1`, for which the Potency entry in [1], in assay [2], in [4], in [9] and in [11] was “inactive” each time. For the same compound, the call in assay [3], in assay [6], in assay [7] and in assay [8] was inactive. Moreover, in assay [5], the Potency was 31.7 µM (active).

On to `C=CCSCC1Nc2cc(Cl)c(S(N)(=O)=O)cc2S(=O)(=O)N1` (stereo not given), for which the Potency result in assay [1], in assay [2], in [4], in [5] and in assay [10] was “inactive” in each case. Besides, the compound was classed as inactive in [3], in [6], in [7] and in [8].

Take `CCN(CC)S(=O)(=O)c1ccc(C(=O)O)cc1`: the Potency result in assay [1], in [2], in assay [4], in [5], in assay [9] and in [10] was “inactive” each time. For the same compound, the outcome in [3], in [6] and in [8] was inactive.

Take `C=C(C)[C@@H]1CCC2=CC(=O)C[C@@H](C)[C@]2(C)C1`: the Potency result in [1], in assay [2], in assay [4], in assay [5], in assay [11] and in assay [12] was “inactive” each time. The outcome in assay [3], in assay [6], in assay [7] and in assay [8] was inactive.

`NS(=O)(=O)c1cc2c(cc1C(F)(F)F)NC(Cc1ccccc1)NS2(=O)=O` (stereo not given): the Potency entry in [1], in assay [2], in [4], in assay [5], in [9] and in [10] was “inactive” each time. In addition, the outcome in [3], in assay [6], in assay [7] and in assay [8] was inactive.

On to `CC(C=O)Cc1ccc(C(C)C)cc1` (stereo not given), for which the Potency result in [1], in assay [2], in [4], in [5], in assay [9] and in assay [10] was “inactive” throughout. Moreover, the outcome in [3], in assay [6], in [7] and in [8] was inactive.

On to `C=C[Si](OC)(OC)OC`, for which the Potency result in [1], in assay [2], in [4], in assay [5], in assay [9] and in assay [10] was “inactive” in each case. Also, the outcome in assay [3], in assay [6], in assay [7] and in assay [8] was inactive.

As for `CCC(C(=O)NC(N)=O)c1ccccc1` (stereo not given), the Potency result in assay [1], in [2], in assay [4], in assay [5], in assay [11] and in assay [12] was “inactive” throughout. Moreover, the compound was classed as inactive in assay [3], in [6], in [7] and in [8].

For `COc1cccc(OC)c1`, the Potency result in [1], in assay [2], in assay [4], in assay [5] and in assay [10] was “inactive” each time. For the same compound, the result in assay [3], in [6], in assay [7] and in assay [8] was inactive.

As for `NS(=O)(=O)c1cc2c(cc1Cl)NC(CSCc1ccccc1)=NS2(=O)=O`, the Potency entry in assay [1], in assay [2], in [4], in assay [5], in [9] and in assay [10] was “inactive” in each case. In addition, the compound was classed as inactive in assay [3], in [6], in [7] and in assay [8].

As to `COc1cccc(Br)c1`, the Potency result in [1], in assay [2], in assay [4], in [5], in assay [11] and in [12] was “inactive” each time. The outcome in assay [3], in assay [6], in assay [7] and in assay [8] was inactive.

For `CCCCCOC(=O)Nc1nc(=O)n([C@@H]2O[C@H](C)[C@@H](O)[C@H]2O)cc1F`, the Potency entry in assay [1], in assay [2], in assay [4], in [5], in assay [9] and in assay [10] was “inactive” each time. Further, the outcome in assay [3], in assay [6], in assay [7] and in [8] was inactive.

`C#CC(O)C(CC)CCCC` (stereo not given): the Potency entry in assay [1], in assay [2], in assay [4], in assay [5] and in [10] was “inactive” in each case. The call in assay [3], in assay [6], in assay [7] and in assay [8] was inactive.

In the case of `CCN1CCCC(OC(=O)C(c2ccccc2)c2ccccc2)C1` (stereo not given), the Potency entry in assay [1], in assay [2], in assay [4], in assay [5], in [9] and in assay [10] was “inactive” throughout. The compound was classed as inactive in assay [3], in assay [6] and in assay [8].

With `COc1cc(C)cc(O)c1`, the Potency result in [1], in [2], in assay [4], in assay [5], in assay [9] and in assay [10] was “inactive” throughout. For the same compound, the call in assay [3], in assay [6], in [7] and in assay [8] was inactive.

In the case of `CCCCOCC(C)OCC(C)O` (stereo not given), the Potency entry in [1], in [2], in assay [4], in [5] and in assay [10] was “inactive” each time. In addition, the call in assay [3], in [6], in assay [7] and in assay [8] was inactive.

For `O=C(O)/C=C/c1ccc(/C=C/C(=O)O)cc1`, the Potency entry in [1], in assay [2], in assay [4], in [5], in [9] and in assay [10] was “inactive” throughout. Moreover, the call in assay [3], in assay [6], in [7] and in assay [8] was inactive.
